A350 autofl: A350 region autofluorescence; 59,000 compounds, 11% hits; max dye-equivalent concentration, M; Compound autofluorescence, 340/450 nm, Alexa 350 dye-equivalents; active compounds read high; in the data active means max dye-equivalent concentration above about 10 nM; inconclusive means mostly about 1.1 nM to 9.6 nM
4-MU autofl: 4-MU region autofluorescence. compound autofluorescence, 340/450 nm, 4-MU equivalents; active compounds read high. max dye-equivalent concentration, M. 59,000 compounds, 11% hits. AID 589; in the data active means max dye-equivalent concentration above about 10 nM; inconclusive means mostly about 1.1 nM to 9.6 nM
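Intrinsic fluorescence at 340/450 nm (ex/em) was read after 15 min at room temperature in pH 8.0, 100 mM Tris. Each compound concentration expressed as 4-MU-equivalent concentration from a six-point 4-MU standard series on each plate.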
HADH2 inh: blocks human hydroxyacyl-CoA dehydrogenase type II | Q99714 | recombinant HADH2, NADH fluorescence, beta-hydroxybutyryl-CoA | Potency, µM (highest dose often 57.1 µM), without a hit: at the highest dose activity change, negative = inhibition, usual class: inhibitors | 73,000 compounds, 3.4% hits; further: potency means the concentration at half of the fitted maximal effect; on the % scale 0 is the no-effect control and ±100 the full control effect; nearly all actives have a fitted effect of over 60% in size
Target sequence (Q99714 whole entry, looked up, one chain of several): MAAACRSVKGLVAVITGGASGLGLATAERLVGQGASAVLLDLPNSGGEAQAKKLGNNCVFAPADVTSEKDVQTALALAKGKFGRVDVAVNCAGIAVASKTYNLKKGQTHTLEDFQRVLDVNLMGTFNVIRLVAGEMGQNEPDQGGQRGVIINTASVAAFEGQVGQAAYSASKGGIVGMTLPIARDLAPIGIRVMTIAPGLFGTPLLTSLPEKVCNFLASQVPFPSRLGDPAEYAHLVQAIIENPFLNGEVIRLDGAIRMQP
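Activity measured as NADH fluorescence gain (360/450 nm), taken as the change between first and last reads of a 4-min kinetic run. Conditions: pH 9.0 Tris buffer, 20 nM E. coli-expressed His-tagged enzyme, 1 mM NAD+, 90 uM beta-hydroxybutyryl-CoA; 15-min compound preincubation.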
AID923: qHTS Assay for Allosteric/Competitive Inhibitors of Caspase-1: Spectroscopic Profiling in AFC Spectral Region; compound fluorescence, AFC spectral region (405/520 nm); Potency, µM (series often up to 57.5 µM), for inactives: at the highest dose fluorescence increase, most hits filed as activators; 75,000 compounds, 1.1% hits; AID 923, 2007; further: potency means the concentration at half of the fitted maximal effect; 0% is about no effect
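Compound autofluorescence profiled at 405 nm ex/520 nm em during kinetic caspase 1 run (50 nM enzyme, 5 uM Ac-WEHD-AFC, HEPES pH 7.5, 10 mM DTT). Titration up to 57 uM; baseline from regression intercept, normalized to AFC standard curve.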
CRE-bla Fsk: modulators of forskolin-stimulated CRE signaling in CHO cells; CHO CRE-bla reporter (cAMP response element driving beta-lactamase), forskolin EC10, beta-lactamase ratio; Potency, µM (highest dose often 38.2 µM), without a hit: at the highest dose activity change, negative = inhibition, most hits filed as activators; 71,000 compounds, 2.5% hits; AID 662; active means well fitted activation curve with a large enough effect in the signal ratio, with a control signal flat, not every such curve was filed as active; inconclusive means small, poorly fitted or top-dose-only effect, or effect the other way, or a change in a side signal; the % refers to the signal ratio; further: potency means the concentration at half of the fitted maximal effect; % of control where 0% means no effect
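AC50 values, positive or negative, reflect shifts in EC10 NKH 477-induced CRE-bla reporter activity in CHO cells. Incubation lasted 3 h at 37 °C before CCF4 substrate (2 h, room temperature) and ratiometric 460/530 nm reading.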
HSD17B inhib: blocks hydroxysteroid 17-beta dehydrogenase activity | Q99714 | 75,000 compounds, 7.6% hits | recombinant HSD17B10, NADH fluorescence kinetic | Potency, µM (highest dose often 57.1 µM), for the others: at the highest dose activity change, negative = inhibition, hits mostly inhibitors;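 further: the protocol describes HADH2 (HSD17B10) and not the HSD17B4 of the title; potency means the concentration at half of the fitted maximal effect; on the % scale 0 is the no-effect control and ±100 the full control effect; nearly all actives have a fitted effect of over 70% in size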
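20 nM HADH2, pH 9.0 Tris/Tween; cpd preinc 15 min RT; start w/ 1 mM NAD+ + 90 uM b-hydroxybutyryl-CoA; kinetic fluor ex360/em450 q30s x 4 min; delta last-first.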
Starred values were filed as active, the others as inactive; i = inactive; ? = inconclusive; · = not tested or not shown; ! = repeats disagree; [ ] = another dose, or the depositor's remark. Most compounds without a hit are left out; they make up all but 14% or so of the library. Unless noted, the call rests on the fitted dose curve; in most records, active means well fitted curve in the direction sought with a large enough effect; inconclusive means small, poorly fitted or top-dose-only effect, or another doubt; inactive means no such curve, though single readings can be large; an effect the other way counts as inactive or inconclusive.

SMILES	A350 autofl	4-MU autofl	HADH2 inh	AID923	CRE-bla Fsk	HSD17B inhib
COc1ccc2[nH]c3c(c2c1)CN(C)CC3	i	i	2µM*	0%	?	?
CCN(C(=O)c1cn(C)c(=O)c2cc(OC)c(OC)cc12)c1cc(C)ccc1C	i	i	-3%	-1%	?	-30%
Cc1nc(N2CCC(C)CC2)c2oc3ccccc3c2n1	i	i	-22%	0%	?	73%
Cc1cccn2c(=O)c3cc(C(=O)N4CCCc5ccccc54)n(C)c3nc12	3.7e-08M*	3.8e-08M*	1%	3%	?	-24%
CCOCCCNC(=O)CN1CCN(c2ccc(F)cc2)CC1	2.9e-06M*	4e-06M*	7%	1%	-2%	-12%
CCCc1cc(=O)n2[nH]c(C)c(-c3ccccc3)c2n1	i	i	-23%	0%	10%	32µM*
N#Cc1c2n(c3c(-c4ccccc4)ncnc13)CCC2	·	·	-16%	2%	?	32µM*
O=C(O)C(NS(=O)(=O)c1cccc2cccnc12)c1ccccc1 (centres undefined)	·	·	-5%	-3%	-12%	8%
Cc1cc(N)n2nc(-c3ccccc3)cc2n1	·	·	-2%	1%	-3%	13%
Cc1noc(C)c1-c1nccc(NCc2ccccc2)n1	i	i	16µM*	2%	?	?
CCn1c(SCC(=O)Nc2ccc(N(C)C)cc2)nnc1-c1cccc(C)c1	1.6e-08M*	5.9e-08M*	0%	-1%	13%	-6%
Cc1cc(C)n2cc(CSCc3ccco3)nc2n1	i	i	-19%	5%	-1%	32µM*
FC(F)(F)c1cc(-c2ccco2)nc(NCc2cccnc2)n1	8.9e-08M*	9.4e-08M*	9%	2%	18%	25µM*
CCOc1ccc2[nH]c(=O)c(CN(CC3COCCO3)C(=O)C3CC3)cc2c1 (centres undefined)	6.3e-07M*	3.9e-07M*	10%	4%	0%	4µM*
COc1cc(C(=O)Nc2ccc(-c3nc4cc(C)ccc4o3)c(O)c2)cc(OC)c1OC	4.3e-07M*	5.1e-07M*	25µM*	0%	1%	25µM*
Oc1cc2c(c(Cl)c1O)CCNC[C@H]2c1ccccc1	i	i	0.04µM*	·	?	7.9µM*
COc1ccccc1N1CCN(Cc2ccco2)CC1	i	i	-14%	-1%	?	1%
CC(=O)N1CCC2(CC1)CN(c1ccncc1)C2	i	i	-6%	0%	1%	-4%
CCC1(C)Cc2c(sc3nc(SCC(=O)O)[nH]c(=O)c23)CO1 (centres undefined)	1.7e-08M*	1.7e-08M*	9%	-1%	-1%	?
Cc1ccc(-c2nnc3n2N=C(c2ccc(Br)cc2)CS3)cc1	·	·	7%	-1%	10µM*	-26%
CCC/C=C(\CCC)C(NC(=O)c1ccco1)c1ccc(C(=O)OC)cc1 (centres undefined)	·	·	9%	-1%	3%	-15%
COc1ccc(C)cc1NC(=O)CSc1nnc(-c2ccccn2)n1Cc1ccco1	i	i	3%	-1%	1.6µM*	2%
O=P(O)(O)O	·	·	-4%	0%	-5%	1%
CN1CCN(C(=O)N2c3ccccc3C=Cc3ccccc32)CC1	·	·	-11%	-2%	1%	9%
O=C(Nc1sc2c(c1C(=O)NCc1cccnc1)CCCC2)c1ccco1	1.1e-07M*	1.2e-07M*	40µM*	3%	?	?
N#Cc1cccc(-c2nccc(NCc3ccccc3)n2)c1	4.8e-08M*	4.3e-08M*	2%	0%	?	1%

High-throughput results (PubChem)
